For three molecules, outcome and AC50 results are on record in PubChem BioAssay (EPA / NIEHS).

Assay [1] is described as follows: ATG_DR4_LXR_CIS: Attagene CIS-FACTORIAL HepG2 Assay for human Liver X Receptor (LXR), DR4 submotif (AID 2282929). Conditions: HepG2 Attagene DR4 cis-reporter, mRNA transcription; AC50: actives raise or lower the signal unless noted; outcome: actives raise or lower the signal unless noted. An outline of the steps: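 Cells were transfected with multiple reporter transcription units, exposed to chemicals for 24 hours, then lysed for RNA. Reporter mRNA induction was measured by RT-PCR with capillary electrophoresis detection and fitted in both directions relative to DMSO.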

Assay [2] concerns the target Aryl hydrocarbon receptor (Homo sapiens) (UniProt P35869). Kind of assay: ATG_Ahr_CIS: Attagene CIS-FACTORIAL HepG2 Assay for human Aryl Hydrocarbon Receptor (Ahr) (AID 2282930). Conditions: HepG2 AhR cis-factorial reporter transcription; actives raise or lower the signal. The gist of the method: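 Following 24 h of chemical dosing, transfected HepG2 liver cells with cis-driven reporter units were lysed for RNA; reporter mRNA was quantified via RT-PCR and capillary electrophoresis, and responses fitted bidirectionally from DMSO.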

Assay [3] can be described thus: ATG_AP_1_CIS: Attagene CIS-FACTORIAL HepG2 Assay for human Activator Protein 1 (AP-1) (AID 2282931). Conditions: HepG2 Attagene cis-factorial AP-1 reporter mRNA; actives raise or lower the signal. The gist of the method:
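Endogenous transcription-factor activity in human HepG2 liver cells is read through a cis-promoter reporter transcript, sampled 24 h after dosing. Detection uses RT-PCR with capillary electrophoresis; values come from bidirectional fitting relative to DMSO.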

Assay [4] can be described thus: ATG_AP_2_CIS: Attagene CIS-FACTORIAL HepG2 Assay for human Activator Protein 2 (AP-2) (AID 2282932). Conditions: HepG2 AP-2 cis-reporter, Attagene transcription factor profiling; AC50: actives raise or lower the signal unless noted; outcome: actives raise or lower the signal unless noted. An outline of the steps: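 HepG2 cells were transiently transfected with multiple cis-promoter reporter transcription units and dosed for 24 h. Reporter mRNA was measured by RT-PCR with capillary electrophoresis fluorescence; bidirectional fits relative to DMSO baseline.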

Assay [5] can be described thus: ATG_BRE_CIS: Attagene CIS-FACTORIAL HepG2 Assay for human Bone Morphogenetic Protein (BMP) Response Element (BRE) (AID 2282933). Conditions: HepG2 BMP response element reporter, Attagene transcription factor profiling; actives raise or lower the signal. The gist of the method:
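Gain- or loss-of-signal was derived by bidirectional fitting against DMSO controls. The signal came from reporter mRNA, measured by RT-PCR and capillary electrophoresis, in HepG2 cells transiently carrying multiple reporter units and dosed for 24 h.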

In assay [6] the target is Transcription factor E2F1 (Homo sapiens) (UniProt Q01094). The experiment in a line: ATG_E2F_CIS: Attagene CIS-FACTORIAL HepG2 Assay for human E2F Transcription Factor 1 (AID 2282935). Conditions: HepG2 Attagene cis-reporter, E2F reporter RNA transcripts; actives raise or lower the signal. An outline of the steps:
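HepG2 cells transiently transfected with multiplexed cis-element reporter units, dosed for 24 h. Reporter mRNA measured by RT-PCR, 6-FAM primer-extension labeling, HpaI digestion and capillary electrophoresis; bidirectional fit versus DMSO baseline.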

Assay [7] is described as follows: ATG_E_Box_CIS: Attagene CIS-FACTORIAL HepG2 Assay for human Enhancer Box (E-box) (AID 2282936). Conditions: HepG2 E-box cis-reporter transcription, actives raise or lower the signal. The gist of the method:
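HepG2 cells transiently transfected with multiplexed cis-element reporter units sensing endogenous transcription factor activity; 24 h compound exposure. Reporter mRNA measured by RT-PCR, 6-FAM primer extension, HpaI digestion and capillary electrophoresis; bidirectional fit versus DMSO.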

The nature of assay [8]: ATG_M_61_CIS: Attagene CIS-FACTORIAL HepG2 Assay for M61 Transcription Factor (Internal Marker) (AID 2282937). Conditions: HepG2 Attagene CIS-FACTORIAL M61 internal marker reporter; actives raise or lower the signal. The gist of the method:
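Cells were transfected with reporter units under cis-regulatory promoters, treated with chemicals for 24 h, then lysed for RNA. Reporter transcripts were quantified by RT-PCR and capillary electrophoresis, and activity was fitted bidirectionally against DMSO.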

Assay [9] can be described thus: ATG_EGR_CIS: Attagene CIS-FACTORIAL HepG2 Assay for human Early Growth Response 1 (EGR1) (AID 2282938). Conditions: HepG2 Attagene CIS-FACTORIAL EGR reporter mRNA; actives raise or lower the signal. An outline of the steps: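 Endogenous TF activity in HepG2 liver cells was gauged through cis-promoter reporter constructs transiently transfected. After 24 h dosing, reporter mRNA was quantified by RT-PCR and capillary electrophoresis, and curves fitted in both directions versus DMSO.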

A short description of assay [10]: ATG_M_19_CIS: Attagene CIS-FACTORIAL HepG2 Assay for M19 Transcription Factor (Internal Marker) (AID 2282939). Conditions: HepG2 Attagene CIS-FACTORIAL M19 internal marker reporter; actives raise or lower the signal. The gist of the method:
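Following a 24 h exposure, RNA from transfected HepG2 cells was reverse-transcribed, PCR-amplified with reporter-specific primers, end-labelled with 6-FAM and HpaI-digested before capillary separation. Values represent gain or loss versus DMSO.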

The nature of assay [11]: ATG_ERE_CIS: Attagene CIS-FACTORIAL HepG2 Assay for Estrogen Response Element (ERE) (AID 2282940). Conditions: HepG2 ERE cis-reporter, Attagene RNA transcript; actives raise or lower the signal. An outline of the steps: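 HepG2, transient cis-reporter units, 24 h exposure. RNA isolated, oligo(dT) RT, reporter-specific PCR, FAM extension, HpaI cut, CE detection. Gain/loss-of-signal vs DMSO.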

Assay [12] can be described thus: ATG_Ets_CIS: Attagene CIS-FACTORIAL HepG2 Assay for human Erythroblast Transformation Specific (ETS) (AID 2282941). Conditions: HepG2 ETS cis-reporter transcription; AC50: actives raise or lower the signal unless noted; outcome: actives raise or lower the signal unless noted. An outline of the steps:
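After transient cis-reporter transfection, HepG2 cells receive test chemical for 24 h. Reporter mRNA levels, measured by RT-PCR and capillary electrophoresis fluorescence, are analysed bidirectionally relative to the DMSO baseline.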

The target of assay [13] is Hepatocyte nuclear factor 3-beta (Homo sapiens) (UniProt Q9Y261). The experiment in a line: ATG_FoxA2_CIS: Attagene CIS-FACTORIAL HepG2 Assay for human Forkhead box A2 (FOXA2) (AID 2282942). Conditions: HepG2 cis-reporter transcription factor activity, 24 h; actives raise or lower the signal. The gist of the method: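 Endogenous transcription factor activity was read in HepG2 cells carrying transiently transfected cis-promoter reporter units. After 24 h dosing, reporter mRNA was quantified by RT-PCR and capillary electrophoresis, and values fitted bidirectionally versus DMSO.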
Sequence of Hepatocyte nuclear factor 3-beta (Homo sapiens) (Q9Y261 whole entry, looked up): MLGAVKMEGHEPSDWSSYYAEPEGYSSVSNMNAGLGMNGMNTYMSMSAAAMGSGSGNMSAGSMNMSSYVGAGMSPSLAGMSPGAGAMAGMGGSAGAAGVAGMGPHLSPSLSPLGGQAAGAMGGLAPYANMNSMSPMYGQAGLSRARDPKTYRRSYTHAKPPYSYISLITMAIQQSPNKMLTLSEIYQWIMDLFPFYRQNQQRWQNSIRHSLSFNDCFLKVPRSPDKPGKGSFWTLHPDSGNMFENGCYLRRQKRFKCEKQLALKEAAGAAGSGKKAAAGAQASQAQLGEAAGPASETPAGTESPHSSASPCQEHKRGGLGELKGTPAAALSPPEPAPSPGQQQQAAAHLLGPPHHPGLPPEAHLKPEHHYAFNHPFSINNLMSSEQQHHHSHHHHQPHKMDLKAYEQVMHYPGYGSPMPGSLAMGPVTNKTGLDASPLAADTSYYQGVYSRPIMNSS

The nature of assay [14]: ATG_FoxO_CIS: Attagene CIS-FACTORIAL HepG2 Assay for human Forkhead box O (FoxO) (AID 2282943). Conditions: HepG2 Attagene cis-reporter, FoxO element, mRNA; actives raise or lower the signal. An outline of the steps:
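24 h chemical exposure, HepG2 with transient cis-MRTU transfection. RNA extraction, oligo(dT) RT, reporter-specific PCR, primer-extension labelling, HpaI digestion, CE fragment analysis; bidirectional fit, DMSO baseline.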

The nature of assay [15]: ATG_GATA_CIS: Attagene CIS-FACTORIAL HepG2 Assay for human GATA Binding Protein (AID 2282944). Conditions: HepG2 GATA cis-element reporter, Attagene multiplex mRNA; actives raise or lower the signal. An outline of the steps:
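DMSO serves as negative control and baseline for bidirectional fitting of reporter mRNA changes. HepG2 cells bearing transiently transfected cis-promoter reporters were exposed 24 h; transcripts detected via RT-PCR and capillary electrophoresis.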

Assay [16] can be described thus: ATG_GLI_CIS: Attagene CIS-FACTORIAL HepG2 Assay for human Zinc Finger Protein GLI1 (AID 2282945). Conditions: HepG2, Attagene cis-factorial reporter mRNA, GLI element; actives raise or lower the signal. An outline of the steps: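 HepG2 cells transiently transfected with cis-promoter multiplexed reporter units report endogenous transcription factor activity. After 24 h chemical exposure, reporter mRNA was quantified by RT-PCR, 6-FAM labelling, HpaI digestion and capillary electrophoresis, with bidirectional fitting against DMSO.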

The target of assay [17] is Bile acid receptor (Homo sapiens) (UniProt Q96RI1). Kind of assay: ATG_IR1_CIS: Attagene CIS-FACTORIAL HepG2 Assay for human Nuclear Receptor Subfamily 1 Group H Member 4 (NR1H4), IR1 submotif (AID 2282946). Conditions: IR1 reporter transcription, actives raise or lower the signal. The gist of the method: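 Transient MRTU transfection, HepG2; 24 h dosing; RNA → RT-PCR → 6-FAM primer extension → HpaI digest → capillary electrophoresis fluorescence. Gain/loss of signal fitted relative to DMSO.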
Sequence of Bile acid receptor (Homo sapiens) (Q96RI1 whole entry, looked up): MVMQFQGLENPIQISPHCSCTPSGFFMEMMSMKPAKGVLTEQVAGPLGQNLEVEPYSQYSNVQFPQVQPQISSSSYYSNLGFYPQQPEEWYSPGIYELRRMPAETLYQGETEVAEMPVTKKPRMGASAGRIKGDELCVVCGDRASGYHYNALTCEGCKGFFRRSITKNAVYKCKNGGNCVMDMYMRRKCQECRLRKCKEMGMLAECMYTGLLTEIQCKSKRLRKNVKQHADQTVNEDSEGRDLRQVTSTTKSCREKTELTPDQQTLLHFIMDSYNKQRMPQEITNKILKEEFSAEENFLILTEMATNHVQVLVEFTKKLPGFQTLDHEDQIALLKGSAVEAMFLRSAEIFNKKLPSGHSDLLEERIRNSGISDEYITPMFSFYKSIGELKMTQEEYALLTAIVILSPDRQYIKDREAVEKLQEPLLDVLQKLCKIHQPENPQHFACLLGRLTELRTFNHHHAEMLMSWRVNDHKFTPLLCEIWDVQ

Assay [18] in a line: ATG_GRE_CIS: Attagene CIS-FACTORIAL HepG2 Assay for human Glucocorticoid Response Elements (GRE) (AID 2282947). Conditions: HepG2 GRE cis-reporter, Attagene multiplex mRNA; AC50: actives raise or lower the signal unless noted; outcome: actives raise or lower the signal unless noted. An outline of the steps: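 HepG2 cells transiently transfected with multiple cis-promoter reporter units measure endogenous TF activity; 24 h compound exposure. Reporter mRNA quantified by RT-PCR, FAM labelling, HpaI digestion and capillary electrophoresis; bidirectional fit vs DMSO baseline.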

Assay [19] in a line: ATG_ISRE_CIS: Attagene CIS-FACTORIAL HepG2 Assay for human Interferon Regulatory Factor 1 (IRF1) binding to an Interferon-Stimulated Response Element (ISRE) (AID 2282948). Conditions: HepG2 ISRE cis-reporter (Attagene), mRNA transcription readout; actives raise or lower the signal. The gist of the method: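 Quantitation relies on labelled RT-PCR fragments separated by capillary electrophoresis. Human HepG2 cells bearing cis-promoter reporter constructs were treated 24 h; DMSO served as baseline for bidirectional fitting.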

For assay [20], the target named is Retinoic acid receptor alpha (Homo sapiens) (UniProt P10276). The experiment in a line: ATG_DR5_RAR_CIS: Attagene CIS-FACTORIAL HepG2 Assay for human Retinoic Acid Receptor Alpha (RARE), DR5 submotif (AID 2282934). Conditions: HepG2 Attagene cis-factorial RARE DR5 reporter, mRNA; actives raise or lower the signal. The gist of the method:
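Transfected HepG2 reporter cells are exposed to chemicals for 24 h. Then RNA is extracted and the DR5 element reporter transcript is measured by RT-PCR and capillary electrophoresis, with bidirectional curve fitting relative to DMSO.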

Activity calls are given as the source filed them. The calls were made as follows: active = hit-call score of the fitted dose curve at least 0.9, where 1 is the maximum; inactive = score below 0.9.

Sequence of Transcription factor E2F1 (Homo sapiens) (Q01094 whole entry, looked up): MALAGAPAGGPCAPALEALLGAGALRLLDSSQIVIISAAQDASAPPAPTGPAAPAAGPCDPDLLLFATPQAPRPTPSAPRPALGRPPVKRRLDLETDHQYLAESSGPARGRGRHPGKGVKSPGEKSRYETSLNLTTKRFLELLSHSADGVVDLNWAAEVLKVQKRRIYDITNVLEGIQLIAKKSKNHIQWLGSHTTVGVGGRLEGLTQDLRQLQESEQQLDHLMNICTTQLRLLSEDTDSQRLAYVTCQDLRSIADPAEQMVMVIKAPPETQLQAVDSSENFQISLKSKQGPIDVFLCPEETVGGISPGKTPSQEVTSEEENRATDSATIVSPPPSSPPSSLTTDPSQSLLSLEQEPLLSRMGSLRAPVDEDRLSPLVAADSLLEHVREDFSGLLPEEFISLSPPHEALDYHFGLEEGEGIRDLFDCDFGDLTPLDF
Sequence of Retinoic acid receptor alpha (Homo sapiens) (P10276 whole entry, looked up): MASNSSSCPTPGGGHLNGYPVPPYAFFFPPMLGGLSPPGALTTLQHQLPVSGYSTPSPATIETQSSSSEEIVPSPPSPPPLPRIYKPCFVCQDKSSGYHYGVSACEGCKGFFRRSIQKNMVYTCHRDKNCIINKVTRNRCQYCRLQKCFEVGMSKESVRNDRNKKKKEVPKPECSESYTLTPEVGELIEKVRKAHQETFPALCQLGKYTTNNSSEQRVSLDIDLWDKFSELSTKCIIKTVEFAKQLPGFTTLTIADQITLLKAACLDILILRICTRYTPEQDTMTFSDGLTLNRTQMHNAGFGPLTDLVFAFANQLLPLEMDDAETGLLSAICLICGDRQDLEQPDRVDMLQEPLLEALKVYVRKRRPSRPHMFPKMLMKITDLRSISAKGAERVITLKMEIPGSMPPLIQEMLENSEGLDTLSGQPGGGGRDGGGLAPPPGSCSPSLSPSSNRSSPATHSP
Sequence of Aryl hydrocarbon receptor (Homo sapiens) (P35869 whole entry, looked up): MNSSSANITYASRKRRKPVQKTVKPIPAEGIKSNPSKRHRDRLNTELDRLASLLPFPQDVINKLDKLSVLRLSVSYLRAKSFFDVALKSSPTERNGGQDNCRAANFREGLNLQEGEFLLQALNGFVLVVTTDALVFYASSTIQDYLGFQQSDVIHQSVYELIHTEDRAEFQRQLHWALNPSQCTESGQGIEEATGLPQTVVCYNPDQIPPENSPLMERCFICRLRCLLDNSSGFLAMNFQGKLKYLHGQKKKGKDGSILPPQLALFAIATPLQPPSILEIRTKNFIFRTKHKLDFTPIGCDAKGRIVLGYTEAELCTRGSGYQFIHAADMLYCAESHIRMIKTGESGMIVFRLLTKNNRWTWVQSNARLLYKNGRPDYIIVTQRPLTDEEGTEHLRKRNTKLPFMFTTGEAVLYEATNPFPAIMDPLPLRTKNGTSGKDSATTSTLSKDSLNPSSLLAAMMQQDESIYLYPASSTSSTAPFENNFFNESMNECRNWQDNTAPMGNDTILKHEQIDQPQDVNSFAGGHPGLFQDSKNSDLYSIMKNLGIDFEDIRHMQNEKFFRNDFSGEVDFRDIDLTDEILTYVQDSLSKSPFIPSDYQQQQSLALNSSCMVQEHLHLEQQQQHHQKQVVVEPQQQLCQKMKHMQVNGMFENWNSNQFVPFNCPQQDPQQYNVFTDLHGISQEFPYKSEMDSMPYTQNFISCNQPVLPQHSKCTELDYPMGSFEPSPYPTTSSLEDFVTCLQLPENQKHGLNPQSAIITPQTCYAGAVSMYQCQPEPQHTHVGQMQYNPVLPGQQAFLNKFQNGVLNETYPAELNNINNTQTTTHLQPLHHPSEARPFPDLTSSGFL

Take `FC(F)(F)C(F)(F)C(F)(F)Br`: the molecule was classed as inactive in [1], in assay [2], in [3], in assay [4], in assay [5] and in [6]. Also, the outcome in [7], in assay [8], in assay [9], in assay [10], in assay [11] and in assay [12] was inactive. Further, the molecule was called inactive in [13], in assay [14], in [15], in assay [16], in [17] and in assay [18]. Besides, in assay [19], the call was inactive.
Broadly, the AC50 is the midpoint of the concentration-response curve, whichever way the signal moves. Consider `CCCCCCCCCCCCCC[n+]1ccccc1`, for which the outcome in assay [1], in [2], in assay [20], in assay [6], in assay [8] and in assay [10] was inactive. Also, the call in [11], in assay [12], in assay [14], in [15], in [16] and in assay [18] was inactive. The outcome in assay [19] was inactive. Moreover, the AC50 in [3] was 252 nM (active); in assay [4], 19800 nM (active); in assay [5], 1220 nM (active); in assay [9], 2520 nM (active); in assay [13] it was 18200 nM (active).
As for `CCC1CO1` (centres undefined), the molecule was classed as inactive in [1], in assay [2], in [3], in assay [4], in assay [5] and in assay [20]. In addition, the call in [6], in [8], in assay [9], in assay [10], in assay [12] and in assay [14] was inactive. The molecule was called inactive in [15], in [16], in assay [17], in assay [18] and in assay [19].
